Data: PMC5540273 (PLoS ONE, 2017)

How the values were obtained:
Details in all cases: concentration: 1 μM, replicates: in singlicate; n = 1
MAP4K3 = system: MAP4K3
MAP4K4 = system: MAP4K4
MAP4K5 = system: MAP4K5
MAPKAPK2 = system: MAPKAPK2
MAPKAPK5 = system: MAPKAPK5
MARK1 = system: MARK1
MARK2 = system: MARK2
MARK3 = system: MARK3
MARK4 = system: MARK4
MAST1 = system: MAST1
MEK1 = system: T1, MEK1
T1 construct: gene MAP2K1

MEK2 = system: T2, MEK2
T2 construct: gene MAP2K2

MEK3 = system: T3, MEK3
T3 construct: gene MAP2K3

MEK4 = system: T4, MEK4
T4 construct: gene MAP2K4

MEK5 = system: T5, MEK5
T5 construct: gene MAP2K5

MEK6 = system: T6, MEK6
T6 construct: gene MAP2K6

MELK = system: MELK
MERTK = system: MERTK
MET = system: MET
MINK = system: T7, MINK
T7 construct: gene MINK1
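Also: KINOMEscan kinase panel screen.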

| Compound | %Inh (MAP4K3) [%] | %Inh (MAP4K4) [%] | %Inh (MAP4K5) [%] | %Inh (MAPKAPK2) [%] | %Inh (MAPKAPK5) [%] | %Inh (MARK1) [%] | %Inh (MARK2) [%] | %Inh (MARK3) [%] | %Inh (MARK4) [%] | %Inh (MAST1) [%] | %Inh (MEK1) [%] | %Inh (MEK2) [%] | %Inh (MEK3) [%] | %Inh (MEK4) [%] | %Inh (MEK5) [%] | %Inh (MEK6) [%] | %Inh (MELK) [%] | %Inh (MERTK) [%] | %Inh (MET) [%] | %Inh (MINK) [%] |
| --- | --- | --- | --- | --- | --- | --- | --- | --- | --- | --- | --- | --- | --- | --- | --- | --- | --- | --- | --- | --- |
| O=C1Cc2cc(Nc3nc(NCc4cccc(S(=O)(=O)C(F)(F)F)c4)ncc3C(F)(F)F)ccc2N1 | 13 | 0 | 0 | 4 | 30 | 5 | 0 | 19 | 6 | 0 | 0 | 0 | 15 | 30 | 0 | 14 | 0 | 0 | 0 | 0 |
| Cc1cccc(Cn2ccn3c(=O)cc(N4CCOCC4)nc23)c1 [GSK2297542] | 0 | 4 | 0 | 14 | 0 | 7 | 11 | 0 | 10 | 0 | 0 | 0 | 0 | 23 | 14 | 5 | 8 | 24 | 23 | 7 |
| O=C(c1ccc(-c2cc(-c3c[nH]nc3-c3ccccn3)ccn2)cc1)N1CCOCC1 [GW812171] | 0 | 0 | 0 | 0 | 0 | 5 | 21 | 17 | 11 | 18 | 31 | 46 | 38 | 14 | 42 | 14 | 0 | 12 | 0 | 40 |
| CN1c2ccc(CNc3ccc(F)cc3)cc2-c2c(cnn2C)S1(=O)=O | 8 | 0 | 0 | 0 | 0 | 3 | 0 | 0 | 11 | 0 | 11 | 18 | 13 | 22 | 31 | 0 | 0 | 0 | 0 | 26 |
| Fc1ccc(-c2nn3c(OCC(F)(F)F)cccc3c2-c2ccncc2)cc1 [GW514784] | 0 | 0 | 0 | 0 | 0 | 0 | 0 | 0 | 0 | 48 | 0 | 0 | 0 | 0 | 20 | 1 | 3 | 0 | 0 | 35 |
| COc1cc(Nc2nccc(N3CCC(NC(=O)c4cccc(NC(C)=O)c4)C3)n2)cc(OC)c1OC (centres unmarked) [GSK1379754] | 2 | 23 | 10 | 0 | 0 | 0 | 0 | 0 | 15 | 0 | 0 | 0 | 7 | 17 | 93.5 | 0 | 19 | 30 | 21 | 27 |
| NCC(NC(=O)c1cc(-c2cn[nH]c2)c(-c2ccnc3[nH]ccc23)s1)c1ccccc1.O=C(O)C(F)(F)F.O=C(O)C(F)(F)F (centres unmarked) [GSK1325775] | 6 | 31 | 25 | 0 | 0 | 0 | 25 | 0 | 0 | 0 | 0 | 11 | 82 | 35 | 80 | 24 | 38 | 0 | 0 | 59 |
| O=c1cc(N2CCOCC2)nc2n(Cc3cccc(C(F)(F)F)c3)ccn12 [GSK2297543] | 0 | 0 | 0 | 0 | 0 | 1 | 0 | 0 | 12 | 9 | 0 | 0 | 0 | 31 | 0 | 0 | 4 | 0 | 0 | 0 |
| O=C(NCCNc1ccnc(Nc2ccc(F)cc2)n1)c1cc2ccccc2s1 [GSK1379874] | 0 | 0 | 3 | 0 | 0 | 0 | 0 | 0 | 0 | 0 | 0 | 0 | 41 | 29 | 22 | 0 | 0 | 0 | 0 | 7 |
| Cc1c(Cn2c(C)nn3c(=O)cc(N4CCOC(C)C4)nc23)cccc1C(F)(F)F (centres unmarked) [GSK2344444] | 0 | 18 | 16 | 1 | 0 | 0 | 0 | 0 | 0 | 0 | 0 | 0 | 0 | 17 | 49 | 0 | 0 | 10 | 0 | 0 |
| Cn1ccc2ncnc(Oc3ccc(NC(=O)Nc4ccncc4)c(Cl)c3)c21 | 0 | 0 | 0 | 0 | 0 | 0 | 11 | 2 | 0 | 2 | 40 | 32 | 0 | 0 | 4 | 0 | 0 | 0 | 0 | 0 |
| CCc1nc(-c2cccc(C)c2)c(-c2ccnc(NCc3ccccc3)c2)s1 | 0 | 12 | 0 | 0 | 0 | 0 | 1 | 0 | 0 | 0 | 0 | 1 | 0 | 9 | 1 | 6 | 0 | 0 | 0 | 2 |
| O=c1cc(N2CCOCC2)nc2n(Cc3cccc(F)c3)ccn12 [GSK2297430] | 11 | 9 | 4 | 12 | 0 | 0 | 0 | 0 | 10 | 0 | 0 | 0 | 0 | 0 | 31 | 0 | 18 | 16 | 0 | 0 |
| COc1ccc(Nc2nccc(N3CCC(NC(=O)Nc4cccc(C(C)=O)c4)C3)n2)cc1 (centres unmarked) [GSK1379731] | 0 | 8 | 0 | 0 | 0 | 0 | 0 | 0 | 10 | 0 | 0 | 0 | 0 | 40 | 36 | 0 | 0 | 35 | 0 | 0 |
| Cl.Nc1ncnc2occ(-c3ccc(NC(=O)Nc4cc(C(F)(F)F)ccc4F)cc3)c12 [SB-707548] | 77 | 92.9 | 99.7 | 15 | 0 | 0 | 32 | 26 | 0 | 0 | 15 | 57 | 0 | 23 | 91.4 | 10 | 33 | 98.3 | 17 | 62 |
| CNc1ncnc2[nH]ncc12 [SKF-18355] | 0 | 0 | 0 | 0 | 0 | 23 | 14 | 35 | 59 | 70 | 13 | 40 | 31 | 18 | 55 | 10 | 0 | 0 | 0 | 18 |

| Compound | %Inh (MAP4K3) [%] | %Inh (MAP4K4) [%] | %Inh (MAP4K5) [%] | %Inh (MAPKAPK2) [%] | %Inh (MAPKAPK5) [%] | %Inh (MARK1) [%] | %Inh (MARK2) [%] | %Inh (MARK3) [%] | %Inh (MARK4) [%] | %Inh (MAST1) [%] | %Inh (MEK1) [%] | %Inh (MEK2) [%] | %Inh (MEK3) [%] | %Inh (MEK4) [%] | %Inh (MEK5) [%] | %Inh (MEK6) [%] | %Inh (MELK) [%] | %Inh (MERTK) [%] | %Inh (MET) [%] | %Inh (MINK) [%] |
| --- | --- | --- | --- | --- | --- | --- | --- | --- | --- | --- | --- | --- | --- | --- | --- | --- | --- | --- | --- | --- |
| Cc1nnc(-c2ccc3ncc(-c4ccc(S(C)=O)cc4)n3c2)o1 (centres unmarked) | 0 | 0 | 0 | 22 | 5 | 0 | 20 | 0 | 0 | 34 | 9 | 9 | 6 | 24 | 42 | 0 | 4 | 0 | 15 | 0 |
| COc1ccc(COc2cc(-n3cnc4ccccc43)sc2C(N)=O)cc1 [GSK1024304] | 0 | 2 | 24 | 0 | 0 | 0 | 1 | 5 | 11 | 0 | 0 | 0 | 0 | 14 | 32 | 0 | 0 | 1 | 0 | 24 |
| NS(=O)(=O)CCc1cccc(Nc2nccc(-c3c(-c4cccc(NC(=O)c5c(F)cccc5F)c4)nn4ccccc34)n2)c1 [GSK336735] | 65 | 76 | 95.8 | 23 | 0 | 13 | 0 | 6 | 26 | 0 | 82 | 76 | 12 | 36 | 99.7 | 47 | 24 | 87 | 83 | 62 |
| O=C(NCCNc1ccnc(Nc2ccc(F)cc2)n1)Nc1ccccc1F [GSK1379880] | 0 | 0 | 0 | 12 | 0 | 0 | 0 | 0 | 0 | 0 | 0 | 0 | 0 | 26 | 30 | 0 | 0 | 7 | 0 | 0 |
| CCc1ccnc(/C=C/c2n[nH]c3cc(Sc4ccccc4C(=O)NC)ccc23)c1 | 0 | 0 | 3 | 0 | 0 | 27 | 4 | 3 | 21 | 0 | 0 | 10 | 0 | 0 | 62 | 9 | 6 | 0 | 0 | 34 |
| CC(C)(C)n1cnc2c(N)ncnc21 [SKF-97359] | 0 | 0 | 0 | 0 | 0 | 0 | 1 | 21 | 3 | 58 | 0 | 0 | 39 | 0 | 8 | 0 | 0 | 0 | 0 | 0 |
| Cc1cn2c(=O)cc(N3CCOCC3)nc2n1Cc1cccc(Cl)c1Cl [GSK2334006] | 5 | 16 | 19 | 28 | 0 | 0 | 0 | 2 | 0 | 0 | 11 | 0 | 0 | 17 | 54 | 0 | 17 | 5 | 0 | 0 |
| N#Cc1ccc(-c2cc(-c3c[nH]nc3-c3ccccn3)ccn2)cc1 [GW693028] | 0 | 46 | 0 | 4 | 0 | 0 | 0 | 0 | 0 | 26 | 0 | 0 | 0 | 1 | 13 | 0 | 0 | 15 | 0 | 76 |
| O=c1cc(N2CCOCC2)nc2n(Cc3cccc4ccccc34)ccn12 [GSK2333389] | 6 | 15 | 10 | 3 | 0 | 0 | 0 | 22 | 1 | 0 | 0 | 0 | 0 | 3 | 18 | 0 | 0 | 23 | 0 | 0 |
| Fc1ccc(-c2ncn(CCCN3CCOCC3)c2-c2ccccn2)cc1 [SB-211742] | 0 | 2 | 0 | 0 | 0 | 0 | 0 | 30 | 24 | 18 | 6 | 31 | 0 | 0 | 0 | 0 | 18 | 0 | 13 | 0 |
| O=C(Nc1cccc(-c2nn3ncccc3c2-c2ccnc(Nc3cccc(C(F)(F)F)c3)n2)c1)c1c(F)cccc1F [GSK299495] | 0 | 0 | 48 | 35 | 0 | 0 | 0 | 2 | 0 | 0 | 48 | 54 | 0 | 29 | 97.6 | 7 | 0 | 51 | 0 | 0 |
| COC(=O)Nc1nc2cc(Oc3ccc(NC(=O)Nc4cc(F)ccc4F)cc3)ccc2[nH]1.Cl [GW701424] | 0 | 0 | 0 | 13 | 0 | 0 | 0 | 3 | 0 | 5 | 0 | 0 | 0 | 15 | 12 | 0 | 10 | 90.8 | 40 | 5 |
| O=c1cc(N2CCOCC2)nc2n(Cc3cccc(Cl)c3Cl)c(C3CC3)nn12 [GSK2358994] | 0 | 0 | 0 | 1 | 0 | 0 | 0 | 0 | 4 | 4 | 17 | 13 | 22 | 0 | 6 | 17 | 3 | 34 | 0 | 0 |
| CC(=O)Nc1ccc(COc2ccc(Nc3ccnc4cc(-c5ccccn5)ccc34)cc2)cc1.Cl [GW440148] | 0 | 0 | 0 | 0 | 2 | 0 | 0 | 8 | 0 | 16 | 51 | 70 | 0 | 0 | 99.5 | 18 | 5 | 11 | 5 | 11 |
| CSc1ccc(-c2cc3ncnc(SCC(=O)O)c3s2)cc1 | 0 | 0 | 0 | 1 | 0 | 0 | 18 | 6 | 0 | 15 | 0 | 0 | 2 | 0 | 1 | 0 | 10 | 0 | 3 | 8 |
